Screening data: PubChem BioAssay, National Center for Advancing Translational Sciences (NCATS)
GLS inh – inhibitors of human glutaminase (GLS); O94925; GLS enzymatic activity, qHTS titration; Potency, µM (top dose mostly 45.5 µM), for inactives: at the top dose activity change, negative = inhibition, actives largely listed as inhibitors; actives 0.21% (n = 410,000); note: potency is the fitted concentration of half-maximal effect; % is set by controls: 0 for no effect and ±100 for the full control effect
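Human kidney-isoform GLS in 45 mM KH2PO4 pH 8.2, 0.02% Tween-20, with compound, started with 1mM L-Glutamine (added stock). Glutamate oxidase/HRP/Amplex red coupled fluorescence read at start and after 30 min at RT.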
TrxR1 substrate – substrates of rat thioredoxin reductase 1. purified TrxR1 substrate turnover, NADPH consumption readout. Potency, µM (highest dose often 114 µM), inactives show at the top dose activity change, negative = substrate turnover. actives 0.01% (n = 390,000). AID 588456; note: potency is the fitted concentration of half-maximal effect; % is set by controls: 0 for no effect and ±100 for the full control effect; nearly all actives have a fitted effect of over 50% in size
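Rat TrxR1, dispensed at 90 nM, was prereduced with 400 uM NADPH (final) for 5 min at ~22 deg C, then incubated with compound 15 min before 400 uM selenite. A first-read NADPH fluorescence drop versus no-compound background flagged substrates.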
IDH1 R132H inh – human IDH1 R132H inhibition; actives 0.093% (n = 390,000); Potency, µM (top dose mostly 76.6 µM), for inactives: top-dose activity change, negative = inhibition, actives largely listed as inhibitors; O75874; IDH1-R132H enzyme, NADPH consumption, diaphorase/resazurin fluorescence; note: potency is the fitted concentration of half-maximal effect; % is set by controls: 0 for no effect and ±100 for the full control effect; nearly all actives have a fitted effect of over 65% in size
Target sequence (O75874 whole entry R132H, stated change not applied): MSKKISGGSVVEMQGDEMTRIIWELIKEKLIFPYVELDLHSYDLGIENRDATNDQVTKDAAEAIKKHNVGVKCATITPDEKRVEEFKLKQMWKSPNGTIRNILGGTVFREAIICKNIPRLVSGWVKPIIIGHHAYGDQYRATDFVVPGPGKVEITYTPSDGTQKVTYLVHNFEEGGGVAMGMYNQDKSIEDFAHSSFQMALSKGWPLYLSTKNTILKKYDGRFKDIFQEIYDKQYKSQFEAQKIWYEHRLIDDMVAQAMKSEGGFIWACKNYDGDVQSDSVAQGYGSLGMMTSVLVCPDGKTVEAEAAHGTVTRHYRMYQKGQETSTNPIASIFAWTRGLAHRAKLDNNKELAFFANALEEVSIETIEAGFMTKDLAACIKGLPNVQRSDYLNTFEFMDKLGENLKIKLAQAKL
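IDH1-R132H (0.5 ug/mL) preincubated 30 min with compound, then NADPH (0.016 mM) and alpha-KG (2 mM) added; 80 min at RT, pH 7.5. Remaining NADPH coupled via diaphorase/resazurin to fluorescence (540/590 nm); concentration-response curves normalized to no-enzyme control.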
TrxR1 inh-1 – blocks rat thioredoxin reductase 1; O89049; recombinant rTrxR1, NADPH fluorescence consumption, selenite substrate; Potency, µM (titrated, usually from 114 µM), without a hit: at the highest dose activity change, negative = inhibition, actives largely listed as inhibitors; actives 1% (n = 390,000); AID 588453; note: potency is the fitted concentration of half-maximal effect; % is set by controls: 0 for no effect and ±100 for the full control effect; nearly all actives have a fitted effect of over 65% in size
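Rat TrxR1 (90 nM in the dispensed reagent) was pre-reduced with 400 uM NADPH for 5 min at room temperature, then incubated with compound for 15 min. After 400 uM selenite was added, NADPH fluorescence (Ex 340/Em 450 nm) was followed for 8 min.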
TRb SRC2 Alpha – disrupts human TRb binding to SRC2 peptide in AlphaScreen. shares compounds with TrxR1 inh-1. AlphaScreen TRb LBD-SRC2 peptide binding, luminescence. Potency, µM. actives 50% (n = 30); calls by dose curve
HepG2 tox – HepG2 cytotoxicity, 72 h ATP readout | Potency, µM | HepG2 viability, ATP luminescence (CellTiter-Glo), 72 h | actives 50% (n = 40) | shares compounds with TrxR1 inh-1 | AID 2447; calls by dose curve
AR SRC2 FP – disrupts human androgen receptor binding to SRC2 peptide | shares compounds with TrxR1 inh-1 | AR-LBD Tx-SRC2-3 fluorescence polarization, 3 h | calls only | 25 tested, under 10 active | AID 2448; call rule not given here
PPARg-DRIP2 inh – PPARg-DRIP2 (human) interaction inhibition, selectivity; shares compounds with TrxR1 inh-1; PPARg LBD / Texas Red DRIP-2 peptide, fluorescence polarization, 3 h; Potency, µM; 25 tested, under 10 active; calls by dose curve
VDR SRC2 FP – disrupts human vitamin D receptor binding to SRC2 peptide; shares compounds with TrxR1 inh-1; 25 tested, under 10 active; AID 2455; VDR LBD/SRC2-3 peptide, fluorescence polarization, 3 h; Potency, µM; calls by dose curve
Target sequence (P11473 whole entry, looked up, the tested form may be a part): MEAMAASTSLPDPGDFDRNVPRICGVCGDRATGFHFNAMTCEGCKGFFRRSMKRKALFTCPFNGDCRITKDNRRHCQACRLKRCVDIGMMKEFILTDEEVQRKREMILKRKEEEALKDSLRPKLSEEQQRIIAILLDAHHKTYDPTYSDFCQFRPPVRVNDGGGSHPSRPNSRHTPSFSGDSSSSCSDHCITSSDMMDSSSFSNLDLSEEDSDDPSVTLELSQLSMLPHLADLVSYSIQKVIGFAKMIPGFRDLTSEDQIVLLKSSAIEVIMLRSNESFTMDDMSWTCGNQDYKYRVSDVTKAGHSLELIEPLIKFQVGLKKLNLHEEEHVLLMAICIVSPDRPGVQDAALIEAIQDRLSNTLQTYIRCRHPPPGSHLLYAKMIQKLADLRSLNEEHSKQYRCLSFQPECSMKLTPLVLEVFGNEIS
GR counterassay – counter-screen for TrxR1 inhibitors: human glutathione reductase inhibition; shares compounds with TrxR1 inh-1; purified GR, DTNB reduction absorbance 405 nm kinetic; activity change, negative = inhibition, % at 57.1 µM; 55 tested, under 10 active; AID 652020
TrxR1 inh-2 – validation of rat thioredoxin reductase 1 inhibitors; shares compounds with TrxR1 inh-1; recombinant TrxR1, NADPH fluorescence consumption, selenite substrate; Potency, µM, actives largely listed as inhibitors; actives 50% (n = 55); AID 652023
TrxR1 insulin – TrxR1 inhibitors: insulin reduction mechanism-of-action test | shares compounds with TrxR1 inh-1 | TrxR1 Trx-coupled insulin reduction, NADPH absorbance 340 nm | Potency, µM | actives 20% (n = 55) | AID 652037;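 active = compounds with a measured potency under 100 micromolar; inconclusive = filed, but no rule given; inactive = potency at or above that, or unmeasurable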
TrxR1 inh-3 – inhibitors of rat thioredoxin reductase 1, DTNB reduction; shares compounds with TrxR1 inh-1; purified TrxR1, DTNB reduction, A412; Potency, µM; actives 90% (n = 55);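 active = a half-inhibiting concentration could be measured and was below 100 µM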
* marks the source's active call; other numbers are inactive results; i = inactive; ? = inconclusive; nt = no result given; [ ] = remark or other dose. The list is not random: actives were taken first. Their share in the collection is about 1.2%. Unless noted, calls come from the whole dose curve; as a rule, active = well fitted curve in the direction sought with a large enough effect; inconclusive = small, poorly fitted or top-dose-only effect, or another doubt; inactive = no such curve, though single readings can be large; an effect the other way counts as inactive or inconclusive.

SMILES	GLS inh	TrxR1 substrate	IDH1 R132H inh	TrxR1 inh-1	GR counterassay	TrxR1 inh-2	TrxR1 insulin	TrxR1 inh-3	others
O=[N+]([O-])c1ccc(Cl)c(S(=O)(=O)Nc2cccc(S(=O)(=O)NC3=NCCC3)c2)c1	1%	3%	1%	2.5µM*	6	0.6*	i	0.051µM*
COc1ccc2c(c1)C/C(=C\c1ccc(N(C)C)cc1)C2=O	nt	-15%	nt	0%	nt	nt	nt	nt
Cc1ccc(-c2nc(C)sc2CC(=O)NCc2ccco2)cc1	5%	10%	2%	50µM*	-8	5.3*	i	10µM*
COC(=O)c1ccc(C2c3c(oc4ccccc4c3=O)C(=O)N2CCCN2CCOCC2)cc1 (stereo not drawn)	-6%	7%[57.1 µM]	8%	10µM*	-8	?	i	1.2µM*
C=C(/C=C/c1ccc(N(C)C)cc1)c1nc2ccccc2s1	nt	-9%	nt	-19%	nt	nt	nt	nt
O=S1(=O)CC(N2CCN(c3ccccn3)CC2)CN1C1CCCCC1 (stereo not drawn)	1%	nt	nt	nt	nt	nt	nt	nt
CCC(=O)Nc1cccc(NC(=S)NC(=O)c2cccc(C)c2)c1	18%	-5%	-7%	11µM*	1	6*	i	1.3µM*
Cc1ccc(CNC(=O)C(C)n2c(=O)cc(C(F)(F)F)c3c(C)nn(C)c32)cc1 (stereo not drawn)	-9%	13%[57.1 µM]	13%	17%[57.1 µM]	nt	nt	nt	nt
COc1ccc(N2CCN(c3ccc(NC(=O)/C=C\C(=O)O)cc3)CC2)cc1	28%	1%	-2%	1%	nt	nt	nt	nt
CCCOc1cccc(C(=O)NC(=S)Nc2ccc(N3CCN(C)CC3)cc2)c1	0%	-5%	-1%	79µM*	-11	5.3*	i	i
CC(C)OC(=O)c1cn(-c2ccccc2)nc1-c1ccco1	3%	8%	0%	5µM*	-13	?	i	2.5µM*
COc1ccc(N(C(=O)c2ccncc2)S(=O)(=O)c2cccc([N+](=O)[O-])c2)cc1	21%	-3%	-4%	50µM*	-7	9.5*	i	9.2µM*
CCN1CCN(CCC(=O)Nc2ccc(Br)cc2)CC1	16%	-2%	-3%	-1%	nt	nt	nt	nt
CCOC(=O)c1c(C)oc2c1c(CN1CCN(C(=O)OCC)CC1)c(O)c1ccccc12	4%	4%	8%	1.6µM*	-23	?	i	0.33µM*
O=C(COC(=O)c1ccc([N+](=O)[O-])o1)NC1CCCC1	2%	-2%	1%	?	nt	nt	nt	nt
CCOC(=O)c1ccc(NC(=O)CCC(=O)N2Cc3ccccc3Oc3ncccc32)cc1	2%	-10%	7%	-8%	nt	nt	nt	nt
O=C(COC(=O)c1cc([N+](=O)[O-])ccc1Cl)NC1C2CC3CC(C2)CC1C3 (stereo not drawn)	nt	nt	nt	nt	nt	nt	nt	nt	TRb SRC2 Alpha=i;HepG2 tox=i;AR SRC2 FP=i;PPARg-DRIP2 inh=i;VDR SRC2 FP=i
Cc1cc2nc(Sc3c([N+](=O)[O-])nc(C)n3Cc3ccccc3)[nH]c2cc1C	-8%	-8%	4%	7.1µM*	-11	3*	32µM*	0.013µM*
COc1ccc(-c2nc3n(n2)C(c2ccc(OC)c(OC)c2)C(C(=O)Nc2cccnc2)=C(C)N3)cc1 (stereo not drawn)	-4%	-7%[57.1 µM]	-19%	-7%[57.1 µM]	nt	nt	nt	nt
O=C(N/N=C/C1=C(N2CCOCC2)C(=C\c2ccccc2)/CC1)Nc1ccccc1	-3%	-6%	11%	-17%	nt	nt	nt	nt
CCOC(=O)c1c(C)oc2c1c(CN1CCN(CCO)CC1)c(O)c1ccccc12	-17%	6%[57.1 µM]	17%	1.1µM*	-21	0.3*	i	0.77µM*
Cc1ccc(-c2ccc(CCC(=O)O)n2-c2ccc(C(=O)O)cc2)cc1	-6%	10%[57.1 µM]	-6%	?	nt	nt	nt	nt
CCCNC(=O)C1(C)CCN(C(=O)c2ccc(OC(F)F)cc2)C1 (stereo not drawn)	2%	nt	nt	nt	nt	nt	nt	nt
CCOc1cc(CNc2ccc(N3CCCC3)cc2)cc(Cl)c1OC	20%	-13%	19%	3.5µM*	-6	?	i	8µM*
O=C(COC(=O)c1cc([N+](=O)[O-])ccc1F)NC1C2CC3CC(C2)CC1C3 (stereo not drawn)	nt	nt	nt	nt	nt	nt	nt	nt	TRb SRC2 Alpha=i;HepG2 tox=i;AR SRC2 FP=i;PPARg-DRIP2 inh=i;VDR SRC2 FP=i
SMILES	GLS inh	TrxR1 substrate	IDH1 R132H inh	TrxR1 inh-1	GR counterassay	TrxR1 inh-2	TrxR1 insulin	TrxR1 inh-3	others
CS(=O)(=O)c1ccc(C(=O)OCC(=O)N2CCCCC2)cc1[N+](=O)[O-]	nt	nt	nt	nt	nt	nt	nt	nt	HepG2 tox=21µM*
Cc1ccc(C(=O)CCC(=O)Nc2cccc(C)c2)cc1	-6%	0%	2%	9%	nt	nt	nt	nt
Cc1cccc(N2CCN(c3cc(C)nc4nnnn34)CC2C)c1 (stereo not drawn)	57%	-3%	0%	32µM*	1	?	84µM*	0.11µM*
Oc1cc2c(cc1CN1CCN(c3ncccn3)CC1)OCO2	13%	0%	13%	25µM*	-16	?	i	i
Cc1ccc(S(=O)(=O)CCC(=O)NCc2ccc(Cl)cc2)cc1	0%	-8%	0%	-7%	nt	nt	nt	nt
CCOC(=O)CC(=O)CSc1nc2c(sc(=S)n2-c2ccc(OCC)cc2)c(=O)[nH]1	-14%	5%[57.1 µM]	6%	-7%[57.1 µM]	nt	nt	nt	nt
C[S+](=O)([O-])c1ccc(C(=O)OCC(=O)NC2C3CC4CC(C3)CC2C4)cc1 (stereo not drawn)	nt	nt	nt	nt	nt	nt	nt	nt	TRb SRC2 Alpha=i;HepG2 tox=i;AR SRC2 FP=i;PPARg-DRIP2 inh=i;VDR SRC2 FP=i
CCCn1c(N)c(C(c2ccc(OC)cc2)N2CCN(c3ccccc3)CC2)c(=O)[nH]c1=O (stereo not drawn)	22%	8%[57.1 µM]	1%	10µM*	1	?	i	0.17µM*
COCCCNC(=O)c1[nH]c2cc(OC)ccc2c1Sc1ccc(C)cc1	3%	-2%	17%	10%	nt	nt	nt	nt
CCOc1cccc(C(=O)NC(=S)Nc2ccccc2)c1	-2%	-15%	4%	32µM*	-3	6.7*	i	74µM*
